Reference: the supplement of paper PMC6555819

Legend:
Test in all cases: PBM binding z-score (relative to random genomic background probes); higher = stronger binding; sequences stand for … in GC…GCGATTGACAGCGTAGAATGAAGG
[1] = system: FXR:RXRa (NR concentration 270 nM, RXRa partner concentration 90 nM)
Outline: (§1)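 Random background probes are the reference for binding z-scores. These scores derive from regression-normalized fluorescence on custom Agilent 4×180K protein-binding microarrays incubated 1 h with ligand-free nuclear receptor dimers. Binding was detected with antibodies against each partner (one per run).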

[2] = system: LXRa:RXRa (NR concentration 270 nM, RXRa partner concentration 90 nM)
Outline: as §1

[3] = system: LXRa homodimer (NR concentration 270 nM)
Outline: as §1

[4] = system: LXRb:RXRa (NR concentration 270 nM, RXRa partner concentration 90 nM)
Outline: as §1

[5] = system: LXRb homodimer (NR concentration 270 nM)
Outline: as §1

[6] = system: PPARa:RXRa (NR concentration 270 nM, RXRa partner concentration 90 nM)
Outline: as §1

[7] = system: PPARg:RXRa (NR concentration 180 nM, RXRa partner concentration 90 nM)
Outline: as §1

[8] = system: PPARg:RXRa 270nM:90nM, anti-RXR (NR concentration 270 nM, RXRa partner concentration 90 nM)
Outline: as §1

[9] = system: PPARg:RXRa 30nM:10nM, anti-RXR (NR concentration 30 nM, RXRa partner concentration 10 nM)
Outline: as §1

[10] = system: PPARg:RXRa 90nM:30nM, anti-RXR (NR concentration 90 nM, RXRa partner concentration 30 nM)
Outline: as §1

[11] = system: PPARg:RXRa DBDmut IVT, anti-RXR (DBD mutation: RXRa K156A/R161A, NR concentration 270 nM, RXRa partner concentration 90 nM)
Outline: as §1

[12] = system: PPARg:RXRa IVT, anti-PPARg (NR concentration 270 nM, RXRa partner concentration 90 nM)
Outline: as §1

[13] = system: PPARg DBDmut:RXRa IVT, anti-PPARg (DBD mutation: PPARg1 K132A/R137A, NR concentration 270 nM, RXRa partner concentration 90 nM)
Outline: as §1

[14] = system: PPARg DBDmut IVT, anti-PPARg (DBD mutation: PPARg1 K132A/R137A, NR concentration 270 nM)
Outline: as §1

[15] = system: PPARg homodimer (NR concentration 180 nM)
Outline: as §1

[16] = system: PXR:RXRa (NR concentration 270 nM, RXRa partner concentration 90 nM)
Outline: as §1

[17] = system: PXR homodimer (NR concentration 270 nM)
Outline: as §1

[18] = system: RARa:RXR (NR concentration 270 nM, RXRa partner concentration 90 nM)
Outline: as §1

[19] = system: RARa homodimer (NR concentration 270 nM)
Outline: as §1

[20] = system: RARb:RXRa (NR concentration 270 nM, RXRa partner concentration 90 nM)
Outline: as §1

Sequence	PBM binding z-score [1]	PBM binding z-score [2]	PBM binding z-score [3]	PBM binding z-score [4]	PBM binding z-score [5]	PBM binding z-score [6]	PBM binding z-score [7]	PBM binding z-score [8]	PBM binding z-score [9]	PBM binding z-score [10]	PBM binding z-score [11]	PBM binding z-score [12]	PBM binding z-score [13]	PBM binding z-score [14]	PBM binding z-score [15]	PBM binding z-score [16]	PBM binding z-score [17]	PBM binding z-score [18]	PBM binding z-score [19]	PBM binding z-score [20]
ATCGAAAGGTAGTGAGGTGAGTATACAGAAAGGC	0.0464	-0.187	0.0161	-0.247	-0.154	0.153	0.582	0.0693	0.155	0.0111	-0.75	0.597	0.685	1.02	-0.358	-0.273	0.226	-0.126	0.18	0.322
CCTGACAGGTGAAAGGTAACTCAGTCTGGTACGC	0.803	0.991	-0.258	0.923	-0.669	3.38	5.7	6.09	4	5.75	2.33	2.82	-0.213	-0.0292	0.546	0.876	-0.396	1.84	0.115	1.3
TCTAGTAGATCAGCAGGTTAAGAAAGCTGGCCAA	0.258	0.127	-0.552	0.373	-0.762	0.734	-0.257	1.37	2.66	2.06	1.99	0.125	-0.189	-1.02	0.292	0.255	-0.699	0.387	-0.353	0.266
GGAACGAGGGCATTCTAGTTGATAGCATGGCGAT	1.44	1.08	-0.665	0.264	-0.166	1.21	0.871	0.642	-0.247	0.231	3.02	2.04	-0.851	-0.214	-0.294	1.53	0.396	0.248	-0.43	1.58
ATACCAAGGTGATCTTGAGGTCGTTGATACTAAC	2.36	2.49	1.86	1.92	0.411	1.91	0.527	0.843	-0.161	0.624	0.853	1.45	0.8	0.628	1.02	3.3	2.03	2.54	0.867	1.71
CGACCAAGGTCAAAGGTCAGTGAAGAGATGACGG	8.72	6.8	3.14	6.54	1.18	7.07	11.3	9.46	9.86	10.4	4.11	6.17	1.79	0.574	5.46	7.16	1.55	9.08	2.47	5.95
CAGCCTAGGTCAGGGCCAATATAGGAGGAACGTT	1.73	0.833	-0.284	0.824	-1.05	2.05	1.37	1.22	0.246	0.449	1.3	1.88	-0.288	-1.23	0.413	0.404	-0.114	0.941	0.127	3.5
TAGCCTAGGTCCTGCGGGCCAGTATAGTGTCGGC	-1.69	-1.08	-1.14	-1.49	-1.06	-1.2	-0.732	-0.789	-0.922	-1.13	-1.61	-0.181	-1.11	-0.969	-1.72	-0.971	-1.03	-0.898	-1.52	-0.954
CCTCGGAGGGCAACAGGAGGTCAGAGCTGCCAGA	2.19	3.83	1.29	2.23	-0.758	3.02	0.969	1.32	-0.587	0.405	0.555	1.54	-1.74	-1.13	1.67	3.35	-0.207	3.63	0.286	3.71
ATCGAAAGGTCGTGAGGTGAGTAGACAGAAAGGC	5.21	4.15	0.0462	2.98	0.701	4.93	3.83	4.25	1.29	3.08	0.467	2.39	0.658	0.706	1.44	3.07	0.328	4.15	0.372	3.9
CGTCAAAGTTCAACTAAGGTAACGAAAAGCACGC	7.29	6.07	3.55	3.97	2.13	5.07	4.84	5.42	2.21	4.48	0.421	2.48	0.738	0.747	4.18	5.19	4.69	4.25	2.25	5.13
ACTATTAGTTGACTTAGGGAAACCGATACGACGC	0.197	0.155	0.512	0.0262	0.742	-0.255	0.843	0.171	0.193	0.259	0.323	0.25	1.26	1.45	0.412	-0.145	0.319	0.0911	0.75	0.0734
CTCGAAAGGTCGTGCTCAGGTAAGTATACCAAAC	5.43	4.11	0.35	3.55	0.134	5.08	2.41	4.23	1.01	2.94	0.999	1.78	0.44	-0.41	1.63	3.24	0.482	3.73	0.0606	3.99
TCTGCTAGGTAAACGATGGTCAGCTAATCTGCTA	-0.588	-0.334	-0.988	-0.606	-1.07	-0.0928	-0.293	0.636	1.68	1.22	1.06	0.192	-0.37	-0.397	-1.72	-0.369	-0.821	-0.233	-1.63	-0.0745
CCTAGTTGGTCAGGAGGTCACACGCCGGATATGA	3.62	3.32	1.92	3.15	0.554	4.05	3.59	3.92	1.69	2.84	1.84	3.74	0.471	-0.188	3.2	4.12	1.31	4.32	1.9	3.71
